According to ChEMBL document CHEMBL4513216, “Probing the Open Global Health Chemical Diversity Library for Multistage-Active Starting Points for Next-Generation Antimalarials” (ACS Infect Dis, 2020):
Out of some 68,000 compounds screened, about 2,700 (4%) showed an effect of 50% or more. What follows is part of a selection rich in strong results, with near analogues and random picks from the rest.

The compounds below were run on Plasmodium berghei (assay: Screen against P. berghei liver stage (PbLuc), transformed with Luciferase, at 2uM). Settings: tested at 2 uM.
Assay type: functional, HepG2

Structure (SMILES) | INHIBITION [%]
Cc1nc(C(C)C)sc1C(=O)N(C)Cc1cnn(C)c1 | -35.11
CN(C)C(=O)NCc1cc2n(n1)CCCN(CC1[C@H]3CNC[C@@H]13)C2 (some centres undefined) | 14.46
Cc1cc(C)n(CC(C)CNC(=O)N(C)Cc2cc(C)on2)n1 (centres undefined) | 0.89
CCCNc1ccc(C(=O)NCCc2cccc(OC)c2)cn1 | 19.09
CCc1ccc(C(=O)NCCNc2ncccn2)cc1 | 56.02
Cc1cc(C2CCC2)nc(N2CCN(Cc3nccn3C)CC2)n1 | 35.46
Cc1cccc(-n2nnnc2C(C)(C)Nc2ccccc2C)c1 | -20.72
Cc1ccc(CNC(=O)CN2CCN(CC(O)C3CC3)CC2)cc1 (centres undefined) | -10.6
CN(CC(=O)NCc1ccccn1)C1CCCN(c2cccnn2)C1 (centres undefined) | -117.12
CCn1cnnc1CNC(=O)c1cc(Cl)ccc1O | 2.1
CC(C)SCC(=O)NCc1cc2n(n1)CCCN(C1CCCCC1)C2 | 50.02
Cc1nn(C)c2nc(C3CC3)c(Cl)c(C(=O)O)c12 | 52.23
CS(=O)(=O)N1CCOCC12CCN(Cc1ccc(F)cc1)CC2 | -12.74
COc1ccc(NCCC(=O)NCc2cccnc2N(C)C)cc1 | 35.54
Cc1nc(C(=O)NCCS(=O)(=O)N2CCCC2)cs1 | 3.29
CCc1ccc(S(=O)(=O)Nc2ccncc2)s1 | -13.03
COc1ccc(CCN2C(=O)O[C@@H]3CN(C4CCOCC4)C[C@@H]32)cc1 | 1.42
N#Cc1cccc(NC(=O)C2CCCN2c2nccs2)c1 (centres undefined) | 6.77
CC1CCN(CC(=O)N(C)CCc2noc(C3CC3)n2)C1=O (centres undefined) | 27.73
CS(=O)(=O)c1cccc(C(N)c2ccccc2)c1 (centres undefined) | 35.65
Cc1c(NCc2ccc(C#N)cc2)cccc1S(=O)(=O)NC1CC1 | 21.14
O=C(C1CC1)N1CCC2(CCN2Cc2ccc(F)cc2)C1 (centres undefined) | 31.52
O=C(C1CCOCC1)N1CCc2ncc(CN3CCCCC3)n2CC1 | 41.28
Cn1cccc1C(=O)N1CCO[C@@H]2CN(Cc3ccco3)C[C@@H]2C1 | 35.64
O=C1NCCCC12CCN(c1nc3c(c(C(F)(F)F)n1)CCCC3)C2 (centres undefined) | 1.42
CCOc1ccc(NC(=O)N2CCOC(C(N)=O)C2)cc1Cl (centres undefined) | 51.4

Structure (SMILES) | INHIBITION [%]
CC(C)c1ccc(OCCC(=O)N2CCC(C(N)=O)CC2)cc1 | 3.33
Cc1nc(C2CCCN2C(=O)Cc2ccc3c(c2)OCO3)nc(O)c1C (centres undefined) | 22.39
CC(c1ccc(S(N)(=O)=O)cc1)N(C)C(=O)c1ccccc1I (centres undefined) | -28.49
Cc1cc(NC(=O)c2ccc(F)cc2Br)n(C)n1 | -0.9
COc1cccc2[nH]cc(CCNC(=O)N3CCCC3CO)c12 (centres undefined) | 1.41
CC(NCc1c(C(C)C)nn(C)c1N(C)C)C(=O)NC1CCCC1 (centres undefined) | 10.04
Cc1nc2c(C(=O)N[C@H]3C[C@H]4CN(C)CCN4C3)cccc2[nH]1 | -51.5
Cc1ccc(CN2CCOC(C)(c3cnn(C)c3)C2)cc1 (centres undefined) | 21
Cn1nc(Br)c2c(NCCNc3ncccn3)ncnc21 | 33.11
Cc1nc(N2CCN(C)CC2)ncc1C(=O)N1CCCCCC1 | -15.75
CCc1ccc(C(=O)N2CCN(CC(C)O)CC2)o1 (centres undefined) | 54.85
Cc1cc(NCc2ccccc2CN2CCCCC2)n2ncnc2n1 | -1.87
Cc1cc(CNCCNS(C)(=O)=O)sc1Br | 20.76
CCC(CC)c1nnc(NC(=O)N2CCCC(NC(C)=O)C2)s1 (centres undefined) | 56.49
CN1CCN2C(=O)N(C3CCCCC3)C[C@H]2C1 | -22.32
Cn1ccnc(Sc2ccccc2)c1=O | 50.53
Cc1cc(NC(=O)NCC(C)N2CCOCC2)n(C)n1 (centres undefined) | 25.53
O=C(Cn1cc(-c2ccccc2)ncc1=O)Nc1ncc[nH]1 | -80.35
Cn1nccc1-c1cccc(CC2CCN(S(C)(=O)=O)C2)n1 (centres undefined) | -30.88
Cc1ccc(-c2cc(N)c(=O)n(CC(=O)NCC3CC3)n2)s1 | 36.17
Cc1nsc(C(=O)NCCc2ccccc2)n1 | -7.16
CCCN1CCN(Cc2cccc(OC)c2)[C@H]2CS(=O)(=O)C[C@H]21 | 37.76
O=C(c1cnc(-c2cccs2)s1)N1CCCN2CCCC2C1 (centres undefined) | -38.96
Cc1cc(C)nc(C2CCN(C(=O)CCn3ncc4ccccc43)C2)n1 (centres undefined) | 30.73
c1cnnc(N2CCCC2CNCc2nc(-c3cccs3)no2)c1 (centres undefined) | -8.75
O[C@@H]1CN(Cc2cnccn2)C[C@H]1Oc1ccccc1 | 26.14

Structure (SMILES) | INHIBITION [%]
CCn1cc(NC(=O)C2CCN(CC(=O)NC(C)(C)CC)CC2)cn1 | 7.13
Cc1c(CN2CC[C@@H](N3CCC(O)CC3)[C@H](O)C2)[nH]c2ccc(F)cc12 | 51.43
COc1ccc(Br)cc1Cn1nc(C(N)=O)ccc1=O | -21.09
O=C(c1cnc(C2CC2)nc1O)N1CCN(Cc2ccccc2F)CC1 | 15.34
CC(C)N(CCNC(=O)c1ccc(S(=O)(=O)NC2CC2)cc1)C(C)C | 58.12
Cc1ccc(F)cc1NC(=O)C1CCCN1C(=O)C(C)C (centres undefined) | 15.27
Fc1ccc(CNCc2nnc3n2CC(C(F)(F)F)CC3)cc1 (centres undefined) | 0.85
O=C(c1cncs1)N1CCC(Cc2cnc3[nH]ccc3c2)CC1 | -11.64
COCCn1cnc2ccc(NC(=O)CCCn3cccn3)cc2c1=O | 52.05
CCOCC1CN(c2ccc(C)nn2)Cc2cnn(CC)c21 (centres undefined) | -3.65
COc1cccc2c1OCC(C(=O)N(C)CCCc1cnn(C)c1)C2 (centres undefined) | 27.75
O=C1Nc2ccccc2CC12CCCN2Cc1ccc(F)cc1 (centres undefined) | -0.14
CC(=O)N1CC2(CCN(C(=O)c3ccc4c(c3)OCCO4)CC2)C1 | 65.54
Cn1cccc1CN1CCC2(CCCN(C(=O)Cc3cccnc3)C2)C1 (centres undefined) | -4.92
CCCC(C)NCc1cnc(-c2cccc(C)c2)nc1 (centres undefined) | 56.47
CCCc1nc(CN2CCCC2c2cnn(C)c2)cs1 (centres undefined) | 58.52
CC(C)Oc1ncc(C(=O)N2CCC(N(C)C)CC2)cc1Cl | 55.36
COc1cc(C(=O)N(Cc2cnn(C)c2)C(C)C)ccc1C | 53.98
CC(C)OC(=O)CNC(=O)Nc1ccc(-c2nc(C(C)C)no2)cc1 | -13.72
CC(C)CCN1CCCC12Cc1ccccc1CNC2=O (centres undefined) | -6.64
CCCn1nccc1NC(=O)CN1CCc2c(nc(C3CC3)n2C)C1 | 49.6
CC(=O)Nc1ccc2c(c1)CN(C(=O)c1ccco1)CC2 | 33.08
O=C(CN1C(=O)CCNC1=O)N1CCC2(CCc3ccccc32)CC1 | 12.3
COCCCN1CCCN(C(C)C(=O)Nc2cccc(I)c2)CC1 (centres undefined) | 42.76
Cn1cc(Br)c(=O)c(NS(=O)(=O)c2ccc(Cl)cc2)c1 | 4.67
CCC(C)n1cnc(S(=O)(=O)N(C)c2cccnc2N(C)C)c1 (centres undefined) | 11.9

Structure (SMILES) | INHIBITION [%]
COc1cc2cc(C(=O)NCC(=O)O)n(C)c2c(OC)c1OC | 16.47
CCc1ccc(S(=O)(=O)N2CCCC3(CCCN3S(C)(=O)=O)C2)cc1 (centres undefined) | 28.41
CC(C)Cn1cncc1CNC1CCSC1 (centres undefined) | -18.33
O=S1(=O)C[C@@H]2[C@H](C1)N(Cc1ccc3ccccc3c1)CCN2CC1CC1 | 20.91
CCn1cnnc1CNC(=O)c1cc(Cl)ccc1F | 54.99
CC(c1nc(C2CC2)no1)N1CCN(Cc2ccsc2)CC1 (centres undefined) | 5.72
Cc1nc(C2CCCN(C(=O)c3ccoc3)C2)no1 (centres undefined) | -3.64
Cc1nc(N)cc(N2CCCC(COc3cccc(F)c3)C2)n1 (centres undefined) | 59.8
CSc1ccccc1C(=O)N(C)Cc1nncn1C(C)C | 36.79
CCCN1CCCN(C(=O)c2ccc(Oc3cccnc3)cc2)CC1 | 35.37
O=C(CCc1ccccc1)NCC1CCN(Cc2ccsc2)CC1 | 13.22
Cc1ccn2c(F)c(C(=O)N3CCC4(CCC(=O)N(C)C4)CC3)nc2c1 | 6.81
Cc1ncc(CN(C)C(=O)Nc2cccc(CN3CCOC3=O)c2)s1 | 56.2
NC(=O)c1cnn2c1NCC(CNCC1(c3ccccc3)CCCC1)C2 (centres undefined) | -181.66
NCC1[C@H]2CN(Cc3ccccc3)C[C@@H]12 (some centres undefined) | 55.7
CN(C)C(=O)CN1CC=C(c2cnn(Cc3ccccc3)c2)CC1 | 21.95
CCN(Cc1ncc(C(C)(C)C)o1)Cc1ccccc1C | -47.18
Cc1ccc(N2CCCC(NCc3cccc4c3OCO4)C2)nn1 (centres undefined) | 56.02
CN(C)CC1(O)CCN(C(=O)c2ccc(-n3cnnc3)cc2Cl)C1 (centres undefined) | 21
Cc1cccc(NC(=O)c2nn(C3CCS(=O)(=O)C3)c3c2CCCC3)n1 (centres undefined) | 9.29
Cc1cc(C(=O)N2CCCC2)ccc1NCc1nc(CC(C)C)no1 | 58.05
Cn1nccc1-c1ccc2nc(C3CCNCC3)nn2c1 | 39.51
CCc1nc(N2CCN(c3ncccn3)CC2)c2cnn(C)c2n1 | 51.48
Cc1noc(C)c1CN1CCC(N(C)Cc2nnc(C3CC3)n2C)C1 (centres undefined) | -37.68
CN(Cc1nc2ccccc2[nH]1)C(=O)CN(C)c1ccccc1 | -20.08
c1ccc(-n2cc(CNCC3CCCN3c3cccnn3)cn2)cc1 (centres undefined) | -7.13
